Source: PubChem
Sampled rows, rich in hits. Any-hit rate of the full collection: about 3.5%.
LEDGF integ inh – blocks HIV-1 LEDGF/p75-dependent DNA integration; 370,000 compounds, 0.64% hits; TR-FRET IN-LEDGF/p75 DNA integration, Eu/Cy5; inhibition, % at 3.7 µM; AID 743269;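 active means inhibition above the screen-wide mean plus 3 SD, cut at about 13% in these data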;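 further: signal is the Cy5 over europium emission ratio at 671 and 618 nm; 0% = plate median of compound wells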
UHRF1 MBD2 ctr – blocks human UHRF1 binding to methylated DNA | UHRF1 binding to methylated oligo, TR-FRET | Q96T88 | inhibition, % at 4.4 µM | 370,000 compounds, 0.75% hits; in the data active means inhibition above about 21%;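 further: UHRF1 SRA domain binding a hemimethylated CpG hairpin DNA probe; 0% = median of test compound wells and 100% = reference inhibitor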
rCAG RNA binder – molecules binding r(CAG) RNA repeats; r(CAG) RNA repeat, TO-PRO-1 dye displacement fluorescence; inhibition, % at 3 µM; 370,000 compounds, 1.3% hits; AID 651821;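 active means inhibition above the plate cutoff, the mean of all test compounds on that plate plus 3 SD, cut at about 35% in these data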;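 further: 0% = DMSO alone and 100% = 100 µM mitoxantrone as full dye displacement; higher means more dye released from RNA so lower well fluorescence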
MBD2 DNA inh – MBD2-methylated oligo binding inhibition; Q9UBB5; TR-FRET, MBD2 binding to methylated oligonucleotide; inhibition, % at 4.4 µM; 370,000 compounds, 0.31% hits; in the data active means inhibition above about 13%
Target sequence (Q9UBB5 whole entry, looked up): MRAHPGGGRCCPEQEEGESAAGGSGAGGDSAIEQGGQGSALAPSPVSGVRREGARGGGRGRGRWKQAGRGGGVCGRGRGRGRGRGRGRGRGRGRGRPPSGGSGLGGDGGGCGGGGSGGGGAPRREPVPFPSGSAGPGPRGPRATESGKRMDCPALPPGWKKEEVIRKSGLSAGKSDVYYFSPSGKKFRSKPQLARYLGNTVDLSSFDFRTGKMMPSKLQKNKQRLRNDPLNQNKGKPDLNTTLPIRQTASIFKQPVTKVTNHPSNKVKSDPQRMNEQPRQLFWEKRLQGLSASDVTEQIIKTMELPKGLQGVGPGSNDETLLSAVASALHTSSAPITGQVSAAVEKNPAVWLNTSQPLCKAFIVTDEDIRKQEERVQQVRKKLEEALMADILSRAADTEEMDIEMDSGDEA
PG9 Ab binder – PG9 antibody binding by small molecule. inhibition, % at 6.7 µM. TR-FRET gp120-PG9 antibody binding. AID 624416. 360,000 compounds, 0.43% hits; in the data active means inhibition above about 8.5%
DNMT1 block – blocks human DNA methyltransferase DNMT1 | 360,000 compounds, 0.83% hits | DNMT1 molecular beacon, Hinp1I cleavage, fluorescence | P26358 | inhibition (reported as % activation of signal), % at 10 µM; in the data active means inhibition above about 50%
Starred values were filed as active, the others as inactive.

N#CCC(=O)N/N=C/c1cc(-c2ccccc2)n(-c2ccc(Cl)cc2)c1-c1ccccc1 was read as LEDGF integ inh -3.4, UHRF1 MBD2 ctr 37.9*, rCAG RNA binder 7.1, MBD2 DNA inh 6.7 and PG9 Ab binder 0.2.
Screening CCC(C)COC(c1ccccc1)(c1ccccc1)C(Oc1nc(C)cc(C)n1)C(=O)O (stereo not given) returned LEDGF integ inh 0.2, UHRF1 MBD2 ctr 41.3*, rCAG RNA binder 21.9, MBD2 DNA inh 1.0, PG9 Ab binder 0.8 and DNMT1 block 2.0.
Screening Cc1csc2ncnc(N3CCN(S(=O)(=O)c4cccc(C(F)(F)F)c4)CC3)c12 returned LEDGF integ inh -2.7, UHRF1 MBD2 ctr 3.9, rCAG RNA binder -2.9, MBD2 DNA inh 2.0, PG9 Ab binder 2.9 and DNMT1 block 2.3.
COc1cccc(N2CC(O)=C(c3nc4ccccc4s3)C2=N)c1 was read as LEDGF integ inh -3.3, UHRF1 MBD2 ctr 22.8*, rCAG RNA binder -1.2, MBD2 DNA inh -1.0, PG9 Ab binder -2.6 and DNMT1 block -1.5.
`C=CCN(C)CC#Cc1ccccc1C` gave LEDGF integ inh -1.2, UHRF1 MBD2 ctr 1.6, rCAG RNA binder 0.2 and MBD2 DNA inh -1.1.
Screening O=Cc1cn(CCOc2ccccc2F)c2ccccc12 returned LEDGF integ inh -1.4, UHRF1 MBD2 ctr 1.4, rCAG RNA binder -2.5, MBD2 DNA inh 2.1, PG9 Ab binder -1.2 and DNMT1 block 3.6.
For CCCc1nc2ccc(C(=O)OC)cn2c1Cc1ccc(C)cc1 the results were LEDGF integ inh 6.1, UHRF1 MBD2 ctr 21.6*, rCAG RNA binder 5.3, MBD2 DNA inh 9.6, PG9 Ab binder 1.6 and DNMT1 block 9.3.
Screening O=C(CNC(=O)c1ccc(-c2ccccc2)cc1)OCc1ccc(Br)cc1 returned LEDGF integ inh 3.1, UHRF1 MBD2 ctr 25.6*, rCAG RNA binder 0.4, MBD2 DNA inh 6.3, PG9 Ab binder -4.0 and DNMT1 block 1.5.
O=C(Nc1nccs1)c1c(O)c2c([nH]c1=O)CCCC2 was read as LEDGF integ inh 0.4, UHRF1 MBD2 ctr 1.9, rCAG RNA binder -2.3, MBD2 DNA inh 4.1, PG9 Ab binder -2.9 and DNMT1 block 2.0.
For Cc1ccc(CNCCNCCO)s1 the results were LEDGF integ inh -4.3, UHRF1 MBD2 ctr 22.2*, rCAG RNA binder -0.8, MBD2 DNA inh 12.0, PG9 Ab binder -0.4 and DNMT1 block 0.7.
Screening COc1cc(/C=C2\SC(=S)N(NS(=O)(=O)c3ccccc3)C2=O)ccc1O returned LEDGF integ inh 0.4, UHRF1 MBD2 ctr -6.7, rCAG RNA binder 18.8, MBD2 DNA inh -6.9, PG9 Ab binder -5.5 and DNMT1 block -3.3.
For C[C@@H]1CN([C@@H](C)CO)C(=O)CCCn2nncc2CO[C@H]1CN(C)C(=O)Nc1cccc2ccccc12 the results were LEDGF integ inh 2.7, UHRF1 MBD2 ctr 24.2*, rCAG RNA binder 1.7, MBD2 DNA inh 7.9, PG9 Ab binder -1.7 and DNMT1 block 1.0.
CCOc1ccccc1C(=O)NCC(=O)NNC(=O)c1csc(N2CCOCC2)n1 was read as LEDGF integ inh -1.9, UHRF1 MBD2 ctr -0.5, rCAG RNA binder 0.3, MBD2 DNA inh 0.1, PG9 Ab binder -0.6 and DNMT1 block -1.8.
`Cc1ccc(NC(=O)c2ccc3nsnc3c2)c(C)c1` gave LEDGF integ inh 1.2, UHRF1 MBD2 ctr -1.3, rCAG RNA binder -1.3, MBD2 DNA inh -2.7, PG9 Ab binder 1.7 and DNMT1 block 0.0.
Screening CC(=O)Nc1cccc(-c2nc3ccccc3s2)c1 returned LEDGF integ inh -10.1, UHRF1 MBD2 ctr 1.2, rCAG RNA binder 5.8, MBD2 DNA inh 8.8, PG9 Ab binder -2.1 and DNMT1 block 1.0.
For CCC(C)(C)n1nnnc1CN1CCN(c2ccc(OC)cc2)CC1 the results were LEDGF integ inh 0.5, UHRF1 MBD2 ctr 21.8*, rCAG RNA binder -11.1, MBD2 DNA inh -0.6, PG9 Ab binder -2.3 and DNMT1 block -0.6.
`Cn1ccnc1C(=O)c1cc(SCC(=O)NC2CC2)nc2ccccc12` gave LEDGF integ inh 2.3, UHRF1 MBD2 ctr 5.2, rCAG RNA binder -3.2, MBD2 DNA inh 0.4, PG9 Ab binder 0.7 and DNMT1 block 0.8.
Screening O=C(c1ccc(F)cc1)N1CCC(C(=O)N2CCN(S(=O)(=O)c3cccc(Cl)c3)CC2)CC1 returned LEDGF integ inh 6.3, UHRF1 MBD2 ctr 3.5, rCAG RNA binder -1.7, MBD2 DNA inh -0.5, PG9 Ab binder -2.4 and DNMT1 block 2.2.
Cc1nn(C(C)c2nc(-c3ccccc3)no2)c(C)c1[N+](=O)[O-] (stereo not given) was read as LEDGF integ inh -2.6, UHRF1 MBD2 ctr 33.3*, rCAG RNA binder -2.0, MBD2 DNA inh -1.1, PG9 Ab binder 0.1 and DNMT1 block -1.7.
COc1ccc(-n2c(SCc3nc4ccccc4[nH]3)nc3ccccc3c2=O)cc1 was read as LEDGF integ inh -2.3, UHRF1 MBD2 ctr 4.6, rCAG RNA binder 9.2 and MBD2 DNA inh 6.0.
For O=C(CNC(=S)N(CCCN1CCOCC1)Cc1cccs1)N1CCCC1 the results were LEDGF integ inh 0.8, UHRF1 MBD2 ctr 1.4, rCAG RNA binder -6.0, MBD2 DNA inh -5.3, PG9 Ab binder 0.8 and DNMT1 block 0.4.
Screening COc1ccc(/C=C/C(=O)OCC(=O)NC2CCCC2)c(OC)c1 returned LEDGF integ inh 3.5, UHRF1 MBD2 ctr 1.8, rCAG RNA binder -1.9, MBD2 DNA inh -7.6, PG9 Ab binder -1.8 and DNMT1 block -0.4.
For COc1ccc(OCc2cc(C(=O)NC(C)Cn3cncn3)no2)c(Cl)c1 (stereo not given) the results were LEDGF integ inh 6.8, UHRF1 MBD2 ctr 26.8*, rCAG RNA binder 15.3, MBD2 DNA inh 9.2, PG9 Ab binder -2.1 and DNMT1 block -0.8.
For CCOC(=O)N1CCN(C(=O)CCNS(=O)(=O)c2ccccc2)CC1 the results were LEDGF integ inh 0.0, UHRF1 MBD2 ctr 21.6*, rCAG RNA binder -2.2, MBD2 DNA inh 0.9, PG9 Ab binder -0.7 and DNMT1 block 1.6.
For CCn1c2ccccc2c2cc(C=NNC(=O)c3cc(-c4ccc(OC)cc4)n[nH]3)ccc21 the results were LEDGF integ inh 0.7, UHRF1 MBD2 ctr -0.5, rCAG RNA binder 19.3 and MBD2 DNA inh 0.2.
For CCOC(=O)Cc1c(Sc2ccccc2)c2cc(C)ccc2n1C the results were LEDGF integ inh -3.0, UHRF1 MBD2 ctr 15.1, rCAG RNA binder 5.6, MBD2 DNA inh 5.6, PG9 Ab binder -0.8 and DNMT1 block -13.1.
Screening O=C(COc1ccc(F)cc1)Nc1nnc(S(=O)(=O)N2CCCC2)s1 returned LEDGF integ inh -5.0, UHRF1 MBD2 ctr 36.6*, rCAG RNA binder 18.7, MBD2 DNA inh 0.5, PG9 Ab binder -0.1 and DNMT1 block 2.3.
C/C(CC(=O)Nc1ccc(N(C)C)cc1)=N\NC(=O)Cc1csc(N)n1 was read as LEDGF integ inh 21.3*, UHRF1 MBD2 ctr -8.6, rCAG RNA binder 13.2, MBD2 DNA inh -2.0, PG9 Ab binder -5.2 and DNMT1 block -1.8.
Screening COC(=O)C1CN(C2CCCC2)CCS(=O)(=O)N1Cc1cn(Cc2ccc(F)cc2)nn1 (stereo not given) returned LEDGF integ inh 3.0, UHRF1 MBD2 ctr 11.0, rCAG RNA binder 0.5 and MBD2 DNA inh 3.0.
